# Results as given in the supplement of paper PMC8728848.
# This is one part of a sample in which the strongest signals are shown more often than they occur.
# Key:
# Experiment in all cases: glycan array binding signal (z-score within array); higher = stronger binding
# Conditions in all cases: glycan notation: IUPAC condensed, linker removed
# [1] = target: Fuc(a1-2)Gal(b1-4)Glc6S
# Method in brief: (§1)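 Negative Z-scores can be read as non-binding. The Z-score is calculated within each array and then averaged across arrays of one protein sequence at different concentrations or buffers and across linkers. Arrays, 3228 in all, were curated from the Consortium for Functional Glycomics database and kept only where the protein sequence was available.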
# [2] = target: Fuc(a1-2)[Gal(a1-3)]Gal(b1-4)GlcNAc
# Method in brief: as §1
# [3] = target: Fuc(a1-2)[Gal(a1-3)]Gal(b1-4)GlcNAc(b1-3)[Fuc(a1-2)[Gal(a1-3)]Gal(b1-4)GlcNAc(b1-6)]GalNAc
# Method in brief: as §1
# [4] = target: Fuc(a1-2)[Gal(a1-3)]Gal(b1-4)[Fuc(a1-3)]GlcNAc(b1-3)GalNAc
# Method in brief: as §1
# [5] = target: Fuc(a1-3)[Gal(b1-4)]GlcNAc(b1-4)Gal(b1-4)[Fuc(a1-3)]GlcNAc
# Method in brief: as §1
# [6] = target: Gal(a1-3)Gal(b1-4)GlcNAc(b1-2)Man(a1-3)[Gal(a1-3)Gal(b1-4)GlcNAc(b1-2)Man(a1-6)]Man(b1-4)GlcNAc(b1-4)GlcNAc
# Method in brief: as §1
# [7] = target: Gal(a1-3)Gal(b1-4)GlcNAc(b1-6)GalNAc
# Method in brief: as §1
# [8] = target: Gal(a1-3)Gal(b1-4)[Fuc(a1-3)]GlcNAc(b1-2)Man(a1-3)[Gal(a1-3)Gal(b1-4)[Fuc(a1-3)]GlcNAc(b1-2)Man(a1-6)]Man(b1-4)GlcNAc(b1-4)GlcNAc
# Method in brief: as §1
# [9] = target: Gal(b1-3)[Neu5Ac(a2-6)]GlcNAc(b1-4)Gal(b1-4)Glc
# Method in brief: as §1
# [10] = target: Gal(b1-4)GalNAc(a1-3)[Fuc(a1-2)]Gal(b1-4)GlcNAc
# Method in brief: as §1
# [11] = target: Gal(b1-4)GlcNAc
# Method in brief: as §1
# [12] = target: Gal(b1-4)GlcNAc(b1-2)Man
# Method in brief: as §1
# [13] = target: Gal(b1-4)GlcNAc(b1-2)Man(a1-6)[Man(a1-3)]Man(b1-4)GlcNAc(b1-4)GlcNAc
# Method in brief: as §1
# [14] = target: Gal(b1-4)GlcNAc(b1-2)[Gal(b1-4)GlcNAc(b1-4)]Man(a1-3)[Gal(b1-4)GlcNAc(b1-2)[Gal(b1-4)GlcNAc(b1-6)]Man(a1-6)]Man(b1-4)GlcNAc(b1-4)GlcNAc
# Method in brief: as §1
# [15] = target: Gal(b1-4)GlcNAc(b1-3)Gal(b1-4)Glc
# Method in brief: as §1
# [16] = target: Gal(b1-4)GlcNAc(b1-3)Gal(b1-4)GlcNAc(b1-2)[Gal(b1-4)GlcNAc(b1-3)Gal(b1-4)GlcNAc(b1-6)]Man(a1-6)[Gal(b1-4)GlcNAc(b1-3)Gal(b1-4)GlcNAc(b1-2)Man(a1-3)]Man(b1-4)GlcNAc(b1-4)GlcNAc
# Method in brief: as §1
# [17] = target: Gal(b1-4)GlcNAc(b1-3)Gal(b1-4)GlcNAc(b1-3)Gal(b1-4)GlcNAc
# Method in brief: as §1
# [18] = target: Gal(b1-4)GlcNAc(b1-3)Gal(b1-4)GlcNAc(b1-3)Gal(b1-4)GlcNAc(b1-2)[Gal(b1-4)GlcNAc(b1-3)Gal(b1-4)GlcNAc(b1-3)Gal(b1-4)GlcNAc(b1-6)]Man(a1-6)[Gal(b1-4)GlcNAc(b1-3)Gal(b1-4)GlcNAc(b1-3)Gal(b1-4)GlcNAc(b1-2)Man(a1-3)]Man(b1-4)GlcNAc(b1-4)[Fuc(a1-6)]GlcNAc
# Method in brief: as §1
# [19] = target: Gal(b1-4)GlcNAc(b1-3)Gal(b1-4)GlcNAc(b1-3)Gal(b1-4)GlcNAc(b1-3)Gal(b1-4)GlcNAc(b1-3)Gal(b1-4)GlcNAc(b1-2)[Gal(b1-4)GlcNAc(b1-3)Gal(b1-4)GlcNAc(b1-3)Gal(b1-4)GlcNAc(b1-3)Gal(b1-4)GlcNAc(b1-3)Gal(b1-4)GlcNAc(b1-6)]Man(a1-6)[Gal(b1-4)GlcNAc(b1-3)Gal(b1-4)GlcNAc(b1-3)Gal(b1-4)GlcNAc(b1-3)Gal(b1-4)GlcNAc(b1-3)Gal(b1-4)GlcNAc(b1-2)Man(a1-3)]Man(b1-4)GlcNAc(b1-4)[Fuc(a1-6)]GlcNAc
# Method in brief: as §1
# [20] = target: Gal(b1-4)GlcNAc(b1-3)[Gal(b1-4)GlcNAc(b1-6)]Gal(b1-4)GlcNAc
# Method in brief: as §1
# [21] = target: Gal3S(b1-4)GlcNAc6S
# Method in brief: as §1
# [22] = target: Gal3S4S(b1-4)GlcNAc
# Method in brief: as §1
# [23] = target: Gal3S6S(b1-4)GlcNAc
# Method in brief: as §1
# [24] = target: GalNAc(b1-3)Gal(a1-6)Gal(b1-4)Glc
# Method in brief: as §1
# [25] = target: GalNAc(b1-3)GalNAc
# Method in brief: as §1
# [26] = target: GlcNAc(b1-3)Gal(b1-4)GlcNAc(b1-3)[GlcNAc(b1-3)Gal(b1-4)GlcNAc(b1-3)]GalNAc
# Method in brief: as §1
# [27] = target: Man(a1-2)Man(a1-3)[Man(a1-2)Man(a1-6)]Man(a1-6)[Man(a1-3)[Man(a1-6)]Man(a1-6)]Man(b1-4)GlcNAc(b1-4)GlcNAc
# Method in brief: as §1
# [28] = target: Man(a1-2)Man(a1-3)[Man(a1-6)]Man(a1-6)[Man(a1-2)Man(a1-3)]Man(b1-4)GlcNAc(b1-4)GlcNAc
# Method in brief: as §1
# [29] = target: Man(a1-2)Man(a1-6)[Man(a1-3)]Man(a1-6)[Man(a1-2)Man(a1-2)Man(a1-3)]Man(b1-4)GlcNAc(b1-4)GlcNAc
# Method in brief: as §1
# [30] = target: Man(a1-3)[Man(a1-6)]Man
# Method in brief: as §1
# [31] = target: Man(a1-3)[Man(a1-6)]Man(a1-6)[Man(a1-2)Man(a1-3)]Man(b1-4)GlcNAc(b1-4)GlcNAc
# Method in brief: as §1
# [32] = target: Man(a1-3)[Man(a1-6)]Man(a1-6)[Man(a1-3)]Man
# Method in brief: as §1
# [33] = target: Man(a1-3)[Man(a1-6)]Man(a1-6)[Man(a1-3)]Man(b1-4)GlcNAc(b1-4)GlcNAc
# Method in brief: as §1
# [34] = target: Man(a1-3)[Man(a1-6)]Man(b1-4)GlcNAc(b1-4)GlcNAc
# Method in brief: as §1
# [35] = target: Man(a1-3)[Man(a1-6)]Man(b1-4)GlcNAc(b1-4)[Fuc(a1-6)]GlcNAc
# Method in brief: as §1
# [36] = target: Neu5Ac(a2-3)Gal(b1-3)GalNAc(b1-4)[Neu5Ac(a2-8)Neu5Ac(a2-3)]Gal(b1-4)Glc
# Method in brief: as §1
# [37] = target: Neu5Ac(a2-3)Gal(b1-4)GlcNAc(b1-3)Gal(b1-4)GlcNAc(b1-2)Man(a1-3)[Neu5Ac(a2-3)Gal(b1-4)GlcNAc(b1-3)Gal(b1-4)GlcNAc(b1-2)Man(a1-6)]Man(b1-4)GlcNAc(b1-4)GlcNAc
# Method in brief: as §1
# [38] = target: Neu5Ac(a2-3)Gal(b1-4)GlcNAc(b1-3)Gal(b1-4)GlcNAc(b1-3)GalNAc
# Method in brief: as §1
# [39] = target: Neu5Ac(a2-3)[GalNAc(b1-4)]Gal(b1-4)GlcNAc(b1-3)GalNAc
# Method in brief: as §1
# [40] = target: Neu5Ac(a2-6)Gal(b1-4)GlcNAc(b1-2)Man(a1-3)Man(b1-4)GlcNAc(b1-4)GlcNAc
# Method in brief: as §1
# [41] = target: Neu5Ac(a2-6)Gal(b1-4)GlcNAc(b1-2)Man(a1-3)[GlcNAc(b1-4)][Neu5Ac(a2-6)Gal(b1-4)GlcNAc(b1-2)Man(a1-6)]Man(b1-4)GlcNAc(b1-4)GlcNAc
# Method in brief: as §1
# [42] = target: Neu5Ac(a2-6)Gal(b1-4)GlcNAc(b1-3)Gal(b1-4)GlcNAc(b1-3)Gal(b1-4)GlcNAc(b1-2)Man(a1-3)[Neu5Ac(a2-6)Gal(b1-4)GlcNAc(b1-3)Gal(b1-4)GlcNAc(b1-3)Gal(b1-4)GlcNAc(b1-2)Man(a1-6)]GalNAc
# Method in brief: as §1
# [43] = target: Neu5Ac(a2-6)GalNAc(b1-4)GlcNAc6S
# Method in brief: as §1
# [44] = target: Neu5Ac(a2-8)Neu5Ac(a2-3)Gal(b1-3)GalNAc(b1-4)[Neu5Ac(a2-3)]Gal(b1-4)Glc
# Method in brief: as §1
# [45] = target: Neu5Ac(a2-8)Neu5Ac(a2-3)Gal(b1-4)GlcNAc
# Method in brief: as §1
# [46] = target: Neu5Ac(a2-8)Neu5Ac(a2-8)Neu5Ac
# Method in brief: as §1
# [47] = target: Neu5Ac(b1-6)GalNAc
# Method in brief: as §1
# [48] = target: Neu5Gc(a2-3)Gal(b1-3)[Fuc(a1-4)]GlcNAc
# Method in brief: as §1
# [49] = target: Neu5Gc(a2-6)Gal(b1-4)GlcNAc
# Method in brief: as §1
binder,measurement,setting,value
"GNA (Galanthus nivalis), P30617 (protein) MAKASLLILAAIFLGVITPSCLSDNILYSGETLSTGEFLNYGSFVFIMQEDCNLVLYDVDKPIWATNTGGLSRSCFLSMQTDGNLVVYNPSNKPIWASNTGGQNGNYVCILQKDRNVVIYGTDRWATGTHTGLVGIPASPPSEKYPTAGKIKLVTAK",glycan array binding signal (z-score),[1],-0.048
same,glycan array binding signal (z-score),[2],-0.241
same,glycan array binding signal (z-score),[3],-0.171
same,glycan array binding signal (z-score),[4],-0.127
same,glycan array binding signal (z-score),[5],-0.127
same,glycan array binding signal (z-score),[6],2.17
same,glycan array binding signal (z-score),[7],-0.182
same,glycan array binding signal (z-score),[8],-0.106
same,glycan array binding signal (z-score),[9],-0.195
same,glycan array binding signal (z-score),[10],-0.192
same,glycan array binding signal (z-score),[11],-0.172
same,glycan array binding signal (z-score),[12],-0.167
same,glycan array binding signal (z-score),[13],3.11
same,glycan array binding signal (z-score),[14],0.166
same,glycan array binding signal (z-score),[15],-0.076
same,glycan array binding signal (z-score),[16],-0.093
same,glycan array binding signal (z-score),[17],-0.163
same,glycan array binding signal (z-score),[18],-0.116
same,glycan array binding signal (z-score),[19],-0.018
same,glycan array binding signal (z-score),[20],-0.21
same,glycan array binding signal (z-score),[21],0.332
same,glycan array binding signal (z-score),[22],-0.065
same,glycan array binding signal (z-score),[23],-0.101
same,glycan array binding signal (z-score),[24],-0.142
same,glycan array binding signal (z-score),[25],-0.175
same,glycan array binding signal (z-score),[26],-0.172
same,glycan array binding signal (z-score),[27],6.07
same,glycan array binding signal (z-score),[28],2.23
same,glycan array binding signal (z-score),[29],3.2
same,glycan array binding signal (z-score),[30],4.73
same,glycan array binding signal (z-score),[31],5.86
same,glycan array binding signal (z-score),[32],3.04
same,glycan array binding signal (z-score),[33],5.35
same,glycan array binding signal (z-score),[34],9.48
same,glycan array binding signal (z-score),[35],6.97
same,glycan array binding signal (z-score),[36],-0.155
same,glycan array binding signal (z-score),[37],0.02
same,glycan array binding signal (z-score),[38],-0.172
same,glycan array binding signal (z-score),[39],-0.073
same,glycan array binding signal (z-score),[40],-0.17
same,glycan array binding signal (z-score),[41],-0.182
same,glycan array binding signal (z-score),[42],-0.029
same,glycan array binding signal (z-score),[43],-0.173
same,glycan array binding signal (z-score),[44],-0.169
same,glycan array binding signal (z-score),[45],-0.178
same,glycan array binding signal (z-score),[46],-0.155
same,glycan array binding signal (z-score),[47],-0.21
same,glycan array binding signal (z-score),[48],-0.154
same,glycan array binding signal (z-score),[49],-0.116
